From PubChem BioAssay AID1259251 (The Scripps Research Institute Molecular Screening Center, 2017)
Out of some 30,000 compounds screened, about 580 (1.9%) were called active. The list comes from a sample in which actives are over-represented; it also holds similar structures and randomly drawn compounds. Values without a mark were called inactive. Rule as the data show it: active = inhibition above about 43%; inactive = the rest.

Target: Serine/threonine-protein kinase ULK1 (Homo sapiens) (UniProt O75385)
Experiment: inhibition of human autophagy kinase ULK1 – biochemical, AlphaScreen, primary screen (AID 1259251);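 also: 0% = median of compound wells and 100% = no enzyme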
Conditions: AlphaScreen Atg13 phosphorylation by ULK1, luminescence; at 5.96 µM; stronger effect = higher value

Sequence of Serine/threonine-protein kinase ULK1 (Homo sapiens) (O75385 whole entry, looked up): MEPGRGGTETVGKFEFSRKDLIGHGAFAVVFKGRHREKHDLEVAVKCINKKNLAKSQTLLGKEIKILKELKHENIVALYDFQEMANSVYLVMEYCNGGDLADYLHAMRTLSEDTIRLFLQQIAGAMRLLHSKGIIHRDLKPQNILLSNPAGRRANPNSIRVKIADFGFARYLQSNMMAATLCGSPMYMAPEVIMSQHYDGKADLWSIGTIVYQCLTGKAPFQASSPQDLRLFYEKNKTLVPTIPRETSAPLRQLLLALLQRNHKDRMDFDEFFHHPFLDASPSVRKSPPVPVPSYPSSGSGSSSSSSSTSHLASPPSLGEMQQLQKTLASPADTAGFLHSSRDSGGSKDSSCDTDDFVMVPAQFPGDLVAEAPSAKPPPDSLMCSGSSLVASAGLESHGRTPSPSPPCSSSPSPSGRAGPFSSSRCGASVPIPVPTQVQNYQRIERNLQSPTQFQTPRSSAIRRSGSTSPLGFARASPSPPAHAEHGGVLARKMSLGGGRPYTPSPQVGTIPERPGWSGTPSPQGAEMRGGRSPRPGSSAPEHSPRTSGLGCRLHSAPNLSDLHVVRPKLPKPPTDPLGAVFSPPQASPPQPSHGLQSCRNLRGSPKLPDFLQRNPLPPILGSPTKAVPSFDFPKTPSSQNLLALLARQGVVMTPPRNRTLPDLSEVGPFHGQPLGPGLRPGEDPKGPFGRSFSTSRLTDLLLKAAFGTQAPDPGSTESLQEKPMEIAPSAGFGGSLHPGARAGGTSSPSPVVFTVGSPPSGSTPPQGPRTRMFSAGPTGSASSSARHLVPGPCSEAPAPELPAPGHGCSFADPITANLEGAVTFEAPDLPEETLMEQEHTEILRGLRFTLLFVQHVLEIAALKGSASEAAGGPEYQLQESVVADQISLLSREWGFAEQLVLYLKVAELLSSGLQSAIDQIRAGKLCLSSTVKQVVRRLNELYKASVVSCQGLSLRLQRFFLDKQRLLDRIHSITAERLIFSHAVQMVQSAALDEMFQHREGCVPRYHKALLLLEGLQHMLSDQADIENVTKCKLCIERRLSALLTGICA

Row | SMILES | inhibition
1 | COc1ccc(Oc2ncc(-c3ccc(OC)cc3)cn2)cc1 | -2.6%
2 | COc1cccc(C(=O)Nc2nc3ccc(-c4ccncc4)cc3s2)c1 | 14.9%
3 | FC(F)(F)c1cccc(CNc2nc(Nc3ccc(N4CCOCC4)cc3)nc3c2ncn3-c2ccsc2)c1 | -6.13%
4 | OCC1CCCN1c1nc2ncnc(NC3CC3)c2[nH]1 (stereo unspecified) | 1.11%
5 | O=C(NCCc1cccnc1)c1ccc2c(c1)CC(c1nc3ccc(-c4cn[nH]c4)cc3c(=O)[nH]1)CO2 (stereo unspecified) | 1.53%
6 | COc1cccc(CNC(=O)Nc2ccc(-c3cn[nH]c3)cc2OC2CCNC2)c1 (stereo unspecified) | 55.8% (active)
7 | c1ccc(Oc2cc(NC3CC3)ncn2)cc1 | 4.64%
8 | CC(=O)Nc1ccc(Nc2nc(Nc3ccccn3)ncc2C)cc1 | 8.71%
9 | COc1ccc2c(c1)CC(C(=O)Nc1ccc(-c3cn[nH]c3)cc1OCCN(C)C)CO2 (stereo unspecified) | 7.42%
10 | c1ccc(-n2cnc(-c3ccnc(Nc4ccc(N5CCOCC5)cc4)c3)n2)cc1 | -3.17%
11 | CC(=O)c1cccc(-c2nc3ncnc(NCc4nc5ccccc5[nH]4)c3[nH]2)c1 | -5.39%
12 | Cc1cnc(-c2c(C)noc2C)nc1Nc1ccc(N2CCOCC2)cc1 | -1.73%
13 | CC(=O)Nc1ccc2cnn(-c3cccc(C(=O)NCCN4CCOCC4)c3)c2c1 | -2.64%
14 | CC(C)(C)NC(=O)N1CCCN(c2ccc(S(C)(=O)=O)cc2)CC1 | 6.31%
15 | CCN(C(=O)c1ccc(Br)cc1)c1ccccc1 | 2.64%
16 | c1ccc(Nc2nccc(Nc3ccc(N4CCOCC4)cc3)n2)cc1 | 4.53%
17 | Cc1ncc2c(NCCCN3CCOCC3)nc3ccccc3n12 | 12.3%
18 | O=C(NCc1nc2ccccc2[nH]1)c1cccc(-c2cccs2)c1 | 1.37%
19 | Nc1nc(NCc2cccnc2)nc2c1ncn2-c1ccsc1 | 2.79%
20 | Cc1nc(C)n(-c2ccc(Nc3ncc4ccc(-c5cnn(C)c5)cc4n3)cc2)n1 | 75.2% (active)
21 | CC(C)N(CCNc1ccnc(Nc2ncccn2)n1)C(C)C | -7.14%
22 | CCN(CC)C(=O)C1CCCN(c2cc(Nc3ccccc3)nc(N)n2)C1 (stereo unspecified) | 13.1%

Row | SMILES | inhibition
23 | CC(C)(C)c1ccc(S(=O)(=O)NCc2nc(-c3ccncc3)n[nH]2)cc1 | 2.8%
24 | CCN(CC)C(=O)C1CCCN(c2nc3ccc(C(=O)Nc4ccc(NC(C)=O)cc4)cc3s2)C1 (stereo unspecified) | -20.8%
25 | O=C(NCCCN1CCCC1=O)c1cccc(Cl)n1 | 10.3%
26 | COc1ccc(C2=NC(C)(C)NC(c3ccccc3O)C2)cc1 (stereo unspecified) | 22.6%
27 | Fc1cnc(Nc2ccc(Cn3ccnc3)cc2)nc1-c1cccc(N2CCOCC2)c1 | 45.9% (active)
28 | CCCNC(=O)c1ccc2nc(-c3c(C)nn(C)c3C)sc2c1 | 1.04%
29 | CCN(CC)CCOc1ccc(Nc2cc(Nc3ccccc3C(=O)NC)c(C(F)(F)F)cn2)c(OC)c1 | 91.6% (active)
30 | O=C(NCc1cccc(NC(=O)C2CC2)c1)Nc1ccc(-c2cn[nH]c2)cc1 | 6.93%
31 | COc1ccc(CCNC(=O)c2cnc(-c3cccs3)s2)cc1 | -2.76%
32 | O=C(NCc1cccnc1)c1cccc(Nc2ccc(N3CCOCC3)cc2)n1 | 5.75%
33 | O=C1NC(=S)NC(=O)C1=Cc1ccc(-c2ccc([N+](=O)[O-])c(Cl)c2)o1 | 24.2%
34 | Cc1nc(C)n(-c2ccc(Nc3cc(-n4ccnn4)ccn3)cc2)n1 | -1.71%
35 | COc1cc(Nc2nc(NCc3cccc(C(F)(F)F)c3)c3[nH]cnc3n2)cc(OC)c1OC | 47.7% (active)
36 | c1cc2c(cc1CNc1nc(Nc3ccc(N4CCOCC4)cc3)c3ncn(C4CCCCC4)c3n1)OCO2 | 56.2% (active)
37 | COC(=O)c1ccc(C2Nc3c(C(=O)OC)cccc3C3C=CCC32)cc1 (stereo unspecified) | 7.56%
38 | CC(C)n1c(-c2csc3ccccc23)nc2c(NCc3ccccc3)ncnc21 | 0%
39 | COc1ccc(C(N)c2nc3ccc(-c4cn[nH]c4)cc3c(=O)[nH]2)cc1 (stereo unspecified) | 16%
40 | O=C1Cc2cc(Nc3cc(Nc4ccccn4)c(C(F)(F)F)cn3)ccc2N1 | 38.2%
41 | CC(C)N(CCNC(=O)C1CCN(c2ccc(Nc3ccccc3)nn2)CC1)C(C)C | 0.63%
42 | c1coc(-c2ccc3cnc(Nc4ccc(-n5cnc(N6CCOCC6)n5)cc4)nc3c2)n1 | 3.23%
43 | Cc1ccc(C)c(NS(=O)(=O)c2ccc3c(c2)OCCCO3)c1 | 0.58%
44 | O=C(NCCOc1ccccc1)c1ccc2nc(N3CCN(Cc4ccc5c(c4)OCO5)CC3)sc2c1 | 1.44%

Row | SMILES | inhibition
45 | Fc1ccc(CNc2ncc3ccc(-c4cn[nH]c4)cc3c2Cl)cc1 | 70.6% (active)
46 | Cc1cccc(C(=O)NCc2ccccc2)c1N1CCC2(CC1)OCCO2 | 4.05%
47 | CCOc1ccccc1C1/C(=C(\O)c2ccc(OC)cc2C)C(=O)C(=O)N1CCN(C)C (stereo unspecified) | -3.39%
48 | O=C(NCc1nc2ccccc2[nH]1)c1csc(Nc2cnccn2)n1 | 46.6% (active)
49 | CC(=O)c1cccc(-c2nc3c(NCCCN4CCCC4=O)ncnc3n2C(C)C)c1 | 5.85%
50 | O=C(NCCCN1CCCC1=O)C1CCN(c2ccc(Nc3ccc4ncccc4c3)nn2)CC1 | 7.45%
51 | CC(=O)c1cccc(-c2nc3c(Nc4ccc(N5CCOCC5)cc4)ncnc3n2C(C)C)c1 | 67.5% (active)
52 | COc1cc(N2CCOCC2)ccc1Nc1cc(Nc2ccccc2-n2cccn2)c(C(F)(F)F)cn1 | 77% (active)
53 | CC(C)n1c(-c2ccc(C(N)=O)cc2)nc2c(NCCN3CCOCC3)ncnc21 | -4.64%
54 | COc1ccc(-c2nc3ncnc(NCCN4CCOCC4)c3[nH]2)cc1 | 0.53%
55 | Cn1nccc1Nc1cc(Nc2ccc(N3CCOCC3)cc2)ncn1 | 17.2%
56 | CC(=O)Nc1ccc(Nc2ncnc3c2nc(-c2cccc(N)c2)n3C(C)C)cc1 | -4.82%
57 | Cc1cc(NCc2cccc(C(F)(F)F)c2)nc(NC2CCC(O)CC2)n1 (stereo unspecified) | -8.27%
58 | Cc1cnc(-c2c(C)nn(C)c2C)nc1NCCN1CCOCC1 | 3.9%
59 | COc1cccc(CNC(=O)Nc2ccc(-c3cn[nH]c3)cc2OC2CCC(O)C2)c1 (stereo unspecified) | 2.68%
60 | OCCNc1nc(Nc2ccccn2)nc2nc[nH]c12 | 8.19%
61 | COc1ccc(-n2cc(-c3ccccc3[N+](=O)[O-])cn2)cc1 | -17.3%
62 | Cc1cnc(Nc2ccc(N3CCOCC3)cc2)nc1Nc1ccccc1-c1ncn[nH]1 | 70.3% (active)
63 | O=C(Nc1ccc2[nH]ncc2c1)C1CCN(C(=O)[C@@H](O)c2ccccc2Cl)CC1 | 2.37%
64 | Cn1nccc1-c1cc(F)cc(-c2ccnc(Nc3ccc(-n4cnc(N5CCOCC5)n4)cc3)n2)c1 | 10.3%
65 | O=C(Nc1ccc(N2CCOCC2)cc1)c1cnc(Nc2ccc(-n3ccnc3)cc2)s1 | 17.6%
66 | COc1cc(Nc2cc(-c3nocc3-c3cnn(C)c3)ccn2)ccc1N1CCOCC1 | -3.85%

Row | SMILES | inhibition
67 | COC1CCN(c2ncn(-c3ccc(Nc4nccc(-c5cncc(N6CCOCC6)c5)n4)cc3)n2)CC1 | -6.75%
68 | CNC(=O)c1ccccc1Nc1nc(Nc2ccc(N3CCOCC3)cc2OC)ncc1Cl | 77.3% (active)
69 | COc1cc(Nc2cc(N3CCN(Cc4ccc5c(c4)OCO5)CC3)ncn2)cc(OC)c1OC | -5.38%
70 | Cn1nnnc1-c1ccc(Nc2nccc(-c3ccc(N4CCC(O)CC4)c(C#N)c3)n2)cc1 | 64.2% (active)
71 | CC(=O)OCc1nc2ccc(-c3ccncc3)cc2[nH]1 | -6.82%
72 | COc1cc2nc(Nc3nccc4ccccc34)nc(NCc3cccc(C(F)(F)F)c3)c2cc1OC | -3.82%
73 | O=C(NCc1cccc(C(F)(F)F)c1)c1cnc(NCCCN2CCCC2=O)s1 | -7.22%
74 | c1cncc(Nc2nccc(Nc3ccc(N4CCOCC4)cc3)n2)c1 | 10%
75 | O=C(NCc1cccnc1)c1ccnc(NCc2cccnc2)c1 | 8.32%
76 | COc1ccc(CCNc2nc(-c3ccc(N4CCOCC4)nc3)ncc2C)cc1 | -5.93%
77 | CCCNc1nc(-c2cccc(C(C)=O)c2)nc2c1ncn2-c1ccccc1 | -6.8%
78 | O=C(NC1CCN(Cc2ccccc2)CC1)c1cccc(-c2cccs2)n1 | -5.23%
79 | Cc1cnnn1-c1ccc(Nc2nccc(-c3cc(C#N)cc(N4CCOCC4)c3)n2)cc1 | 14.1%
80 | CC(C)n1cnc2c(NCc3ccccc3)nc(NC3CCC(O)CC3)nc21 (stereo unspecified) | 0.05%
81 | COC(c1ccccc1)(c1ccccc1)C(Oc1nc(C)cc(C)n1)C(=O)O (stereo unspecified) | 5.25%
82 | O=C(NC1CCN(Cc2ccccc2)CC1)c1ccc(-c2ccccc2)s1 | -15.1%
83 | COc1cc(Nc2nc(Nc3cc(OC)c(OC)c(OC)c3)c3[nH]cnc3n2)cc(OC)c1OC | 16.2%
84 | CNC(=O)c1ccccc1Nc1cc(Nc2ccc(C(=O)N(C)C)cc2)ncc1C(F)(F)F | 86.4% (active)
85 | O=C1CCCN1CCn1cnc2c(Nc3ccc(N4CCOCC4)cc3)nc(NCc3ccc4c(c3)OCO4)nc21 | 11.6%
86 | CCN(CC)C(=O)C1CCCN(c2cccc(C(=O)NCc3nc4ccccc4[nH]3)c2)C1 (stereo unspecified) | 7.49%
